# Measured values from PubChem BioAssay.
# Calls of active or inactive are those of the source.
# What was measured:
# [1] = anti-His antibody binders, primary screen, artefact control for SMM control protein annotation, biochemical, small-molecule microarray, 635 nm fluorescence (AID 1128); conditions: anti-His Alexa647 antibody binding, higher = more signal;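 further: score merges feature fluorescence with signal-to-noise for each printed compound spot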
# [2] = system: Human papillomavirus type 1a E7 protein (residues 1-88); experiment: HPV1a E7 small-molecule binders, primary screen, biochemical, small-molecule microarray, residues 1-88, 635 nm (AID 1129); conditions: small-molecule microarray binding, fluorescence 635 nm; higher = more signal
# [3] = target: Focal adhesion kinase 1 (Homo sapiens) (UniProt Q05397); experiment: small-molecule microarray binders of FAK, primary screen, biochemical, 635/667 nm fluorescence, BSA, DTT (AID 1130); conditions: PTK2 binding, 635 nm fluorescence, higher = more signal;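 further: composite of spot emission at 667 nm and signal to noise over triplicate slides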
# Chain of Focal adhesion kinase 1 (Homo sapiens) (Q05397 whole entry, looked up): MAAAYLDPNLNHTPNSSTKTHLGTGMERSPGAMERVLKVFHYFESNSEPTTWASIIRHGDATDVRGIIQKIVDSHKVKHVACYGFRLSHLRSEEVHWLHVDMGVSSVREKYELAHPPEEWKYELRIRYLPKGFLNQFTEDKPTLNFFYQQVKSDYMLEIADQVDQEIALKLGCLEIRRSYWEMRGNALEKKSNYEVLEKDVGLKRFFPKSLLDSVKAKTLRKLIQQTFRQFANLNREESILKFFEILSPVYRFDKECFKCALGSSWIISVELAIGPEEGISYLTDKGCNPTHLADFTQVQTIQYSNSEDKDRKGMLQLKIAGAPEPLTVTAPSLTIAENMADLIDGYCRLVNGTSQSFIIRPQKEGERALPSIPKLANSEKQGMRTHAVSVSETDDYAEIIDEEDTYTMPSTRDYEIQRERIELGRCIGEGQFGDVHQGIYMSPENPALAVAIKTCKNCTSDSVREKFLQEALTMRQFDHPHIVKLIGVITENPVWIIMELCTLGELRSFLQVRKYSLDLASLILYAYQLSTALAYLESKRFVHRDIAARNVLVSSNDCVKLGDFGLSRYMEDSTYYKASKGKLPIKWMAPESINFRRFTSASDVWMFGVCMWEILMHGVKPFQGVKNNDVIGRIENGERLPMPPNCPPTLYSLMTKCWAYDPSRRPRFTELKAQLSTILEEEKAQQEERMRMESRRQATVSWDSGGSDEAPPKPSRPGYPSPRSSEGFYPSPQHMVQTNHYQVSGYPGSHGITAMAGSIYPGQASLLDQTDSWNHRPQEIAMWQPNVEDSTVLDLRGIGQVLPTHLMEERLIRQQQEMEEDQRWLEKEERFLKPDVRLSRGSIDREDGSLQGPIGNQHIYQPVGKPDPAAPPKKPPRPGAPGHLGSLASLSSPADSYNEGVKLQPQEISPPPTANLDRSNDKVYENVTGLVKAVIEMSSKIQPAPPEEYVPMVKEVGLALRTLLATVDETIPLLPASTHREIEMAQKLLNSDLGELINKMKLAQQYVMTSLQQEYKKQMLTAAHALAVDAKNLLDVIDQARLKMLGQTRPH
# [4] = system: Fibrinogen (Alexa647-labelled); experiment: fibrinogen binders on compound microarrays, profiling panel, artefact control for SMM control-protein annotation, biochemical, small-molecule microarray, 635/667 nm fluorescence (AID 1131); conditions: fibrinogen-A647 binding fluorescence, higher = more signal;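 further: z-score merges 667 nm fluorescence with per-spot signal-to-noise over triplicate slides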
# [5] = target: Follistatin (Homo sapiens) (UniProt P19883); experiment: follistatin binders on small-molecule microarrays, primary screen, biochemical, small-molecule microarray, 635/667 nm fluorescence (AID 1132); conditions: FST binding, 635 nm fluorescence, higher = more signal
# Chain of Follistatin (Homo sapiens) (P19883 whole entry, looked up): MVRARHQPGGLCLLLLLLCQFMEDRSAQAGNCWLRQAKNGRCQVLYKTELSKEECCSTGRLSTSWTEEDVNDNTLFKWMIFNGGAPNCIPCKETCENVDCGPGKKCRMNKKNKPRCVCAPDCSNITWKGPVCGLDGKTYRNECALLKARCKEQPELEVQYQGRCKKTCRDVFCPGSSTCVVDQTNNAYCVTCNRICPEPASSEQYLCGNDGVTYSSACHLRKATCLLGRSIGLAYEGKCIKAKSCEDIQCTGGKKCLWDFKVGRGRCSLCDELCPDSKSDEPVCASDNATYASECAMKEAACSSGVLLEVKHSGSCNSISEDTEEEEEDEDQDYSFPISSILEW
# [6] = target: Fibroblast growth factor 2 (Homo sapiens) (UniProt P09038); experiment: FGF2 binders on small-molecule microarrays, primary screen, biochemical, small-molecule microarray, 635/667 nm fluorescence (AID 1133); conditions: small-molecule microarray binding, FGF2, fluorescence 635/667; higher = more signal
# Chain of Fibroblast growth factor 2 (Homo sapiens) (P09038 whole entry, looked up): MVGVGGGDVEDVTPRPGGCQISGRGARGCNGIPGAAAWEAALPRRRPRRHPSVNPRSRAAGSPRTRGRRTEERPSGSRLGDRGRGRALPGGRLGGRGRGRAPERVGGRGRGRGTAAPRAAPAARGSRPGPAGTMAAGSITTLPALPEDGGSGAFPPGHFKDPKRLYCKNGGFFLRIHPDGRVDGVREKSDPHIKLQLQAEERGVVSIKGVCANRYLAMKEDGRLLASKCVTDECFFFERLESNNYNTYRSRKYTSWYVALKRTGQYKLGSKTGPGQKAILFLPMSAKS
# [7] = mitochondrial membrane potential change in A549 cells, profiling panel, cell-based, JC-1 fluorescence, basal, 24 h, 100 nL (AID 1138); conditions: higher = more signal;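 further: A549 lung adenocarcinoma cells under basal conditions with no added stimulus; test concentration not given here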
# [8] = system: Lefty1; experiment: Lefty1 binders on small-molecule microarrays, primary screen, biochemical, small-molecule microarray, 635/667 nm fluorescence (AID 1139); conditions: small-molecule microarray binding, fluorescence 635/667; higher = more signal
# [9] = system: wheat germ agglutinin (Triticum aestivum), Alexa647-labelled; experiment: wheat germ agglutinin binders on compound microarrays, profiling panel, artefact control for SMM control-protein annotation, biochemical, small-molecule microarray, 635/667 nm fluorescence (AID 1140); conditions: WGA-A647 binding, 635 nm fluorescence, higher = more signal;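 further: score merges 667 nm feature emission with signal to noise over triplicate slides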
# [10] = target: Luciferin 4-monooxygenase (Photinus pyralis) (UniProt P08659); experiment: firefly luciferase enzyme inhibitors, primary screen, biochemical, luminescence, purified enzyme, 2006 set (AID 1141); conditions: SteadyGlo luminescence, 30 min, higher = more signal, called active from +8 up or from −8 down;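 further: cell-free assay with purified firefly luciferase at 100 ng per well in PBS; test concentration not given here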
# Chain of Luciferin 4-monooxygenase (Photinus pyralis) (P08659 whole entry, looked up): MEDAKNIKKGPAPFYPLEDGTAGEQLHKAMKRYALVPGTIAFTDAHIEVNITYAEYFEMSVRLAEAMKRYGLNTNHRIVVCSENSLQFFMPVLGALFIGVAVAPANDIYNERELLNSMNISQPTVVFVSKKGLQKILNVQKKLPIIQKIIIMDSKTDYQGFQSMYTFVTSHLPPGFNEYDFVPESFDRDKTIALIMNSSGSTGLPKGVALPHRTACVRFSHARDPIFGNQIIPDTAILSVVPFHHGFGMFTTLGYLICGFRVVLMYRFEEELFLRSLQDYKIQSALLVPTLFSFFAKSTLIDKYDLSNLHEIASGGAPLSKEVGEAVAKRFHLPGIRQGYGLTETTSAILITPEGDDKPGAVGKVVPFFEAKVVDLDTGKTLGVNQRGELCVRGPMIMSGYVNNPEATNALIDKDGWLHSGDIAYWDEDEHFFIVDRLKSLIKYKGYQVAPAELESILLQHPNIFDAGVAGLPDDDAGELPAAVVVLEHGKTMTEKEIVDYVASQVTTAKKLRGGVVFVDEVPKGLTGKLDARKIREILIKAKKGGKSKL
SMILES,composite z-score [1],composite z-score [2],composite z-score [3],composite z-score [4],composite z-score [5],composite z-score [6],z-score [7],composite z-score [8],composite z-score [9],z-score [10]
[N-]=[N+]=Nc1ccccc1[C@H]1OC(c2ccc(OCCCO)cc2)=N[C@@]1(Cc1ccccc1)C(=O)NCCN1CCOCC1,1.65,1.23,0.309,0.996,1.21,0.989,2.49,0.624,1.2,-4.32 (inactive)
Cc1ccc(S[C@]2(C(=O)NCC(F)(F)F)CC(=O)N(Cc3cc(C(F)(F)F)cc(C(F)(F)F)c3)[C@@H]2c2ccc(CO)cc2)cc1,1.86,-1.33,-0.237,-1.09,-0.192,-0.897,0.0304,-0.126,-0.744,-0.46 (inactive)
COCCOC(=O)N1C(=O)[C@@]2(c3cc(C#CCCO)ccc31)[C@H](C(=O)Nc1nc3ccccc3s1)[C@H]1C(=O)O[C@H](c3ccccc3)[C@H](c3ccccc3)N1[C@@H]2c1ccc(O)cc1,2.54,1.24,0.978,0.919,1.38,1.28,-0.137,1.05,0.777,0.57 (inactive)
CCCCN1CC=CC23O[C@@H]4/C=C\CCCOC(=O)C4[C@H]2C(=O)N(CCO)[C@@H]3C1=O (stereo not given in full),1.3,0.0166,0.101,-1.25,-1.03,-1.33,-0.655,-0.832,-0.724,1.19 (inactive)
N#Cc1ccc(NN2C(C(O)c3ccc(Br)cc3)C=CC3C(=O)N(c4ccccc4)C(=O)C32)cc1 (stereo not given),1.28,1.18,0.633,0.561,0.873,0.127,0.494,-0.0682,1.49,-0.517 (inactive)
NCCCCCNC(=O)[C@H]1C[C@H]2C(=O)N3CCC[C@H]3C(=O)N2[C@H]1c1cccc(OCCO)c1,3.3,0.987,0.0204,0.83,0.208,-0.146,-0.705,-0.285,1.29,-0.165 (inactive)
CC1CC/C=C\[C@H]2OC34C=CCN(C(C)C)C(=O)[C@H]3N(CCO)C(=O)[C@@H]4C2C(=O)O1 (stereo not given in full),-0.567,-0.724,-0.301,-1.41,-1.27,-1.03,0.193,-0.445,-0.748,-0.886 (inactive)
CCOC(=O)C[C@H]1[C@H](OC(=O)c2ccc(C(=O)c3ccccc3)cc2)[C@@H](NC(=O)C2CCCCC2)c2cc(OCCCO)ccc2N1C(=O)c1ccc2ccccc2n1,0.497,0.835,0.0096,0.102,0.796,0.979,0.956,1.41,0.0469,0.425 (inactive)
N[C@@H](Cc1ccccc1)C(=O)NCc1cn(Cc2ccccc2)nn1,0.615,-0.096,-0.519,0.395,1.15,0.416,0.154,0.2,0.309,-0.352 (inactive)
CC(C)C(CO)N1C(=O)[C@@H]2[C@H]3C(=O)OCC=C[C@H]3OC23C=CCN(c2ccc(Cl)cc2)C(=O)[C@@H]13 (stereo not given in full),-1.82,-1.22,-0.265,-0.934,-0.728,-0.794,1.05,-0.712,-0.928,-0.469 (inactive)
CO[C@H]1O[C@H](CO)[C@@H](OC(=O)CCc2ccccc2)[C@@H]2OC(=O)[C@@H](Cc3ccccc3)C/C=C/C[C@H](Cc3ccccc3)C(=O)O[C@@H]12,0.623,1.03,0.178,0.28,1.28,1.31,2.11,0.396,0.0856,0.769 (inactive)
CC(C)(C)OC(=O)CC[C@@]1(C(=O)NCC(O)CO)N=C(c2ccc(OCCCO)cc2)O[C@@H]1c1ccccc1CN=[N+]=[N-] (stereo not given in full),1.41,0.98,0.426,0.91,0.716,0.337,0.404,-0.0839,0.299,-1.78 (inactive)
COc1cc(NN2C(C(O)c3ccc(N(C)C)cc3)C=CC3C(=O)N(c4ccccc4)C(=O)C32)cc(OC)c1OC (stereo not given),0.555,1.03,0.0507,0.945,1.22,-0.223,0.0531,0.0646,0.885,0.11 (inactive)
CCCC#C[Si](O[C@H](CC)c1cn([C@H](C)c2ccccc2)nn1)(C(C)C)C(C)C,0.439,0.625,0.986,0.856,0.297,0.484,1.04,0.23,0.06,-1.08 (inactive)
CC(C)[Si]1(C(C)C)OCc2cc(C3CC3)nc(-c3ccc(Oc4ccccc4)cc3)c21,-0.33,-1.1,-0.0826,-0.753,-0.538,-0.206,0.546,-0.365,-0.596,-0.311 (inactive)
NC(=O)[C@@]1(Cc2ccccc2)COC(c2ccc(OCCCO)cc2)=N1,1.19,-0.974,0.0264,-0.979,-0.0248,0.387,-0.244,0.0016,0.523,-4.28 (inactive)
C=CC[C@]1(C(=O)N2CCOCC2)COC(c2ccc(OCCCO)cc2)=N1,2.4,1.3,0.555,0.837,1.33,0.386,-0.772,0.768,0.959,0.566 (inactive)
COc1cc2c(cc1O)C(c1cccs1)N(Cc1cc3c(cc1Br)OCO3)CC2 (stereo not given),1.83,1.28,0.822,0.976,1.08,0.75,-1.56,0.556,0.544,-0.657 (inactive)
CCCC=C(CCC)[C@@H](NS(=O)(=O)CC12CCC(CC1=O)C2(C)C)c1ccc(C(=O)OC)cc1 (stereo not given in full),1.33,0.71,0.187,0.0749,0.107,-0.056,0.237,0.134,0.301,2.15 (inactive)
CCOC(=O)C[C@H]1[C@H](OC(=O)c2ccc(-c3ccccc3)cc2)[C@@H](NC(=O)CC(C)C)c2cc(OCCCO)ccc2N1C(=O)c1ccc2ccccc2n1,-0.282,0.516,0.365,0.944,0.285,0.0792,0.5,0.455,0.262,0.854 (inactive)
C=CCC(OC(C)=O)[C@@H]1[C@@H](N(Cc2cccc3ccccc23)C(=O)Cc2ccc(OC)cc2)c2cc(OCCCO)ccc2N1C(=O)c1ccc(-c2ccccc2)cc1 (stereo not given in full),-0.328,-0.127,0.0862,0.701,0.662,0.394,0.0256,-0.47,0.297,0.828 (inactive)
Cc1ccc(S[C@]2(C(=O)NCc3ccccc3)CC(=O)N(C3CCCCC3)[C@@H]2c2ccc(CO)cc2I)cc1,0.731,0.872,0.25,0.773,0.382,0.904,1.3,-0.0294,0.68,-0.421 (inactive)
COC(=O)c1c(CC[C@@H](CO)NC(=O)N[C@@H](C)Cn2cc(-c3ccccn3)nn2)oc(C(C)=O)c1C(=O)OC,1.73,-0.0012,-0.291,-0.676,1.28,0.707,-0.467,0.936,0.184,0.641 (inactive)
COCCOC(=O)N1C(=O)[C@@]2(c3cc(C#CCC(C(=O)OC)C(=O)OC)ccc31)[C@H](c1ccc(OCCO)cc1)N1[C@H](c3ccccc3)[C@H](c3ccccc3)OC(=O)[C@H]1[C@@H]2C(=O)N1CCc2cc(OC)c(OC)cc2C1,1.75,1.22,0.919,0.889,1.37,1.5,-0.942,1.4,1.08,-0.411 (inactive)
C=CCC(OC(C)=O)[C@@H]1[C@@H](N(Cc2cccc3ccccc23)C(=O)Cc2ccc(F)cc2)c2cc(OCCCO)ccc2N1C(=O)c1ccc2ccccc2c1 (stereo not given in full),0.301,-0.247,0.114,0.131,0.7,-0.328,1.03,0.117,0.0096,0.739 (inactive)
CCCC=C(CCC)[C@@H](NC(=O)C(C)(C)C)c1ccc(C(=O)OC)cc1,0.933,1.01,0.451,0.972,0.156,-0.764,2.85,-0.947,0.995,1.91 (inactive)
